Results on 108 compounds are retold here after PubChem BioAssay AID2289 (National Center for Advancing Translational Sciences (NCATS), 2010).

Screen size: about 340,000 compounds; about 3,300 (0.97%) were called active. Roughly 9% stayed inconclusive and do not appear here. The call rests on the fitted dose curve; in most records, active means well fitted inhibition curve with a large enough effect; inconclusive means small, poorly fitted or top-dose-only effect, or effect the other way; inactive means flat fitted curve, though single readings scatter. This is one part of the list.
Potency means the concentration at half of the fitted maximal effect.

This test in a line: qHTS Assay for Modulators of miRNAs and/or Inhibitors of miR-21. Further: nearly all actives have a fitted effect of over 55% in size. To be noted: HeLa miR-21-FLuc reporter, luciferase luminescence, 48 h; actives lower the signal. The text has this: MLSCN Grant: 1 R21 NS059478-01 Assay Provider: Qihong Huang, The Wistar Institute NCGC Assay Overview: MicroRNAs (miRNAs) are endogenously encoded small (~20-25 nucleotides), nonprotein-coding RNAs that are involved in post-transcriptional repression of target messenger RNAs (mRNAs) (Le and Hannon, 2004). Estimated to be involved in the regulation of 30% of all protein-coding mRNAs (Filipowicz et al., 2008), miRNAs play a significant role in many biological processes including cellular differentiation and tissue development (Ghildiyal and Zamore, 2009).
NCGC Assay Protocol Summary: Reagents: HeLa cells stably expressing firefly luciferase (FLuc) under the control of a CMV promoter (upstream) and a miR-21 binding sequence directly downstream of the gene. These cells endogenously express miR-21. Control compounds used were compound C3 (provided by collaborator), N6-phenyladenosine (MP Biomedicals, 0215379625), and DMSO. Assay Summary: 6uL of HeLa miR-21-FLuc cells in assay buffer (DMEM, Invitrogen #21063-029; 10% FBS, HyClone #SH30071.03) were dispensed at 2000cells/well (3.3 x 10^5 cells/mL) into Greiner solid-white TC-treated 1536-well plates using a Multidrop Combi (Thermo Fisher Scientific). Plates were incubated for one hour at 37 degree Celsius, 95% humidity, 5% CO2. These assay plates were then treated with 23nL of compound or DMSO using a Kalypsys pin tool, which allows for delivery of a 24-point titration of each compound to the assay plate, with a final compound concentration ranging from approximately 40uM to 5pM. Assay plates were then incubated for 48 hours. After incubation, plates were allowed to come to RT for one hour prior to delivery of 3uL of 3X luciferase detection reagent. After a 15 minute incubation to allow for cell lysis, luciferase activity was measured using a ViewLux CCD imager (PerkinElmer), with an average exposure time of 2-12 seconds. Keywords: NIH Roadmap, MLPCN, MLSMR, qHTS, miR-21, microRNA, firefly luciferase, FLuc.
In general terms: qHTS replaces the single test concentration by a dilution series.
With `c1ccc(CSCc2nc3ccccc3[nH]2)cc1`, the Potency was 7.36 µM (active).

Consider `Nc1nc(-c2ccc(Cl)cc2)nnc1-c1ccc(Br)cc1`, for which the Potency is 2.07 µM (active). On to `CC(C)Nc1cc(C(C)(C)C)nc2c(-c3ccccc3)cnn12`, for which the Potency was 6.56 µM (active). With `COc1cc(/C=N/N(C)c2ccccc2)ccc1O` the figure was 2.61 µM (active); with `Cc1cc(C=C2C(=O)c3ccccc3C2=O)c(C)n1-c1cccc(C(=O)O)c1`, 11.7 µM (active). The value for `CCn1c2ccccc2c2nc3cc(C(=O)O)ccc3nc21` was 9.27 µM (active); that for `COCCCN(C(C)=O)c1nc(-c2ccccc2)cs1` was 6.56 µM (active). In the case of `O=S(=O)(Nc1ccc(-c2nc3cccnc3s2)cc1)c1cc(F)ccc1F`, the Potency is 16.5 µM (active). `CCN(/C=N/c1sc2c(c1C#N)CCCCC2)CC`: the Potency is 3.69 µM (active). The value for `Brc1ccc(/C=N/Nc2nc3ccccc3o2)cc1` was 1.04 µM (active); that for `Clc1ccc(OCc2cn3ccccc3n2)c2ncccc12` was 6.56 µM (active); that for `CCSc1nc(N)nc(-c2cccs2)c1C#N` was 16.5 µM (active). The value for `CCC(C)NC(=O)Cn1c(COc2ccc(Cl)cc2Cl)nc2ccccc21` (stereo not drawn) was 8.26 µM (active); that for `O=C(COC(=O)C1CC1)Nc1ccc(N=Nc2ccccc2)cc1` was 1.85 µM (active). On to `O=C(Nc1cccc2ccccc12)c1onc2c1CCCC2`, for which the Potency is 5.85 µM (active). Turning to `Cc1cc(C(=O)N(C)C)sc1-c1ccccc1`, the Potency is 5.21 µM (active).

Regarding `O=C(O)c1ccc(N/N=C/c2ccc(-c3ccccc3Cl)o2)cc1`, the Potency was 0.293 µM (active). With `Cn1c(CCCOc2ccc(Cl)cc2Cl)n[nH]c1=S` the figure was 13.1 µM (active); with `COc1cc(C2Nc3ccccc3C(=O)N2c2ccc(Cl)cc2)c(Cl)cc1OCC(=O)O` (stereo not drawn), 2.33 µM (active). With `CCOC(=O)c1cnc(SCc2ccc(C)cc2)nc1N` the figure was 7.94 µM (active); with `COc1ccccc1OCCCn1c(=O)sc2ccccc21`, 9.27 µM (active); with `CCOc1ccc(/C=C/C2=NNC(=O)CC2)cc1`, 5.85 µM (active).

For `CC(=O)NCCC(=O)Nc1nc2ccc(Oc3ccccc3)cc2s1`, the Potency is 1.65 µM (active).

In the case of `O=C(OC1CCCCC1)c1cc2ccccc2oc1=O`, the Potency is 16.5 µM (active).

As to `Nc1c(-c2cccc([N+](=O)[O-])c2)nc2ccccn12`, the Potency is 5.85 µM (active). The value for `CN(C)CCCNC(=O)c1ccc(/C=N/O)nc1` was 1.85 µM (active); that for `Cc1ccc(Nc2nc(-c3ccc(O)c(O)c3)cs2)nc1` was 8.26 µM (active); that for `O=[N+]([O-])c1ccccc1Nc1nc(-c2cccnc2)cs1` was 18.5 µM (active).

Regarding `C/C(=N\N=C(/N)c1nonc1N)c1ccc2c(c1)OCO2`, the Potency is 0.521 µM (active).

With `Cc1cccc(NC(=O)Cc2noc3ccccc23)c1`, the Potency was 5.85 µM (active). With `O=C(NN/C(=N/S(=O)(=O)c1ccc(Cl)cc1)c1ccccc1)c1cccc(Cl)c1` the figure was 2.07 µM (active).

Take `CN1CCN(/N=C/c2ccc(Br)cc2)CC1`: the Potency was 14.7 µM (active).

`N/C(=N\OC(=O)c1cccs1)c1cccc(Br)c1`: the Potency is 8.26 µM (active).

Turning to `O=C(Nc1ccc2oc(-c3ccc4ccccc4c3)nc2c1)c1cc(Br)ccc1Cl`, the Potency was 16.5 µM (active). As to `O=C(Nc1ccccc1C(F)(F)F)c1cc2ccccc2o1`, the Potency was 1.17 µM (active).

For the compound `O=C(NNC(=S)Nc1ccccc1Cl)c1ccccc1Br`, the Potency was 0.927 µM (active).

With `NC(=O)c1sc2nc(-c3cccs3)ccc2c1N`, the Potency was 13.1 µM (active). With `COc1ncnc2c1oc1ccccc12` the figure was 8.26 µM (active); with `CCOC(=O)C1(Cc2cccc(OC)c2)CCCN(C(=O)CCN2CCCO2)C1` (stereo not drawn), 5.85 µM (active); with `COc1ccc(N/C=C\C(=O)c2ccc(C)cc2)cc1OC`, 14.7 µM (active). With `CCCC(=O)Nc1ccc2oc(-c3ccc(O)c(Br)c3)nc2c1` the figure was 0.927 µM (active); with `COc1ccc(C2Nc3ccccc3C(=O)N2c2ccc(C)cc2)cc1Cn1nnc2ccccc21` (stereo not drawn), 6.56 µM (active). With `CC(C)(C)NC(=O)NC(=O)COc1ccc(Br)cc1Br` the figure was 0.585 µM (active); with `Cc1ccccc1-c1nnc(SCC(=O)N2CCCC2)o1`, 7.36 µM (active). In the case of `CCNc1nc(N)nc(Oc2ccc(C(=O)OC)cc2)n1`, the Potency was 8.26 µM (active). The value for `COc1cccc2oc3ccc(C#CC4(N)CCCCC4)cc3c(=O)c12` was 7.36 µM (active); that for `COc1ccc(/C(N)=N/OC(=O)C2CCCCC2)cc1` was 4.65 µM (active); that for `Cc1csc(Nc2ccc(Cl)cc2)n1` was 10.4 µM (active). With `CC(=O)COc1ccc2c(c1C)O/C(=C\c1ccco1)C2=O` the figure was 3.69 µM (active); with `Cc1nc(N)sc1-c1csc(Nc2ncccn2)n1`, 2.93 µM (active). The value for `Cc1ccccc1OCCCn1c(=O)sc2ccccc21` was 6.56 µM (active); that for `Clc1ccc(-c2cnc(Oc3ccccc3)nc2)cc1` was 2.07 µM (active). Regarding `C/C(=N\Nc1ccccc1C(=O)O)c1ccncc1`, the Potency is 8.26 µM (active). With `Cc1cc2sc3nc(=O)n(-c4ccccc4)c(=O)n3c2cc1C` the figure was 4.14 µM (active). With `CCC(=O)Nc1ccc2c(c1)ncn2-c1ccc(OC)cc1` the figure was 16.5 µM (active); with `COc1cc2c(cc1NC(=O)c1ccc3c(c1)OCO3)oc1ccccc12`, 7.36 µM (active). `CCCC(=O)Nc1sc2c(c1C#N)CCCCC2`: the Potency is 2.93 µM (active). The value for `Cc1ccc2cc(CCNC(=O)c3cccs3)c(=O)[nH]c2c1` was 4.14 µM (active); that for `O=C(CN1c2ccc(Br)cc2-c2ccccc2S1(=O)=O)N1CCCCC1` was 7.36 µM (active). The value for `COCCCNC(=O)c1ccc2nc(Cc3ccc(OC)cc3)oc2c1` was 9.27 µM (active). The value for `CCC(=O)Nc1ccc2c(c1)ncn2-c1ccccc1` was 7.36 µM (active); that for `Cc1cccc2nc(CSc3ccc(Cl)cc3)cn12` was 4.14 µM (active); that for `Cc1cc(C(=O)O/N=C(\N)c2ccncc2)ccc1[N+](=O)[O-]` was 2.33 µM (active). `Cc1ccccc1OCC(=O)Nc1ccc2c(c1)OCCO2`: the Potency was 6.56 µM (active). The value for `CCCSc1nc(N)nc(-c2cccs2)c1C#N` was 13.1 µM (active); that for `O=C(Nc1nnc(SCc2c(Cl)cccc2Cl)s1)C1CCCO1` (stereo not drawn) was 18.5 µM (active). The value for `CN(c1ccccc1)c1ccc(/C=N/N2CCOCC2)cc1` was 1.47 µM (active). As for `Cc1nc(-c2ccc3c(c2)CCC(=O)N3)cs1`, the Potency is 14.7 µM (active). With `COc1cccc(/C(C)=N/Nc2ncc(Cl)cc2Cl)c1` the figure was 16.5 µM (active); with `O=C(Nc1nc2ccsc2c(=O)s1)c1ccc(F)cc1`, 0.414 µM (active). The value for `Cc1cccc(NC(=S)NNC(=O)c2csc(C)c2)c1` was 2.93 µM (active); that for `O=C(C[n+]1cn(C(F)F)c2ccccc21)c1ccc(OC(F)F)cc1` was 5.85 µM (active). With `COc1ccc(N/C=C/C(=O)c2ccc3c(c2)OCO3)cc1OC` the figure was 13.1 µM (active); with `CCOC(=O)CSc1nc2cc3c(cc2cc1C#N)OCO3`, 1.04 µM (active); with `CCCCOc1ccc(-c2cnc3ccccc3n2)cc1`, 0.656 µM (active).

With `N=c1oc2ccccc2cc1C(=O)Nc1cccc(F)c1`, the Potency was 0.165 µM (active).

For the compound `O=C(Nc1ccccc1Br)c1cc(=O)c2ccccc2o1`, the Potency is 2.07 µM (active).

As to `Cc1cccc2nc(COc3ccc4ccccc4c3Br)cn12`, the Potency is 2.07 µM (active). Turning to `CN1CCN(/N=C/c2ccc(Cl)c(Cl)c2)CC1`, the Potency is 7.36 µM (active). The value for `Cc1ccc(-c2cc(=O)c3cc(Cl)ccc3[nH]2)cc1` was 0.369 µM (active). On to `CCc1cc(C(=O)Nc2ccc(C)cc2Br)cs1`, for which the Potency is 1.04 µM (active). The value for `Cn1nnc2cc(C(=O)Nc3ccc4ccccc4c3)ccc21` was 0.585 µM (active); that for `COc1cccc(C(=O)NCCn2ccc3ccccc32)c1` was 5.21 µM (active); that for `O/N=C/c1ccc(OCc2ccccc2F)c(Cl)c1` was 0.464 µM (active). The value for `Cc1cc(C)n2nc(SCCOc3ccccc3F)nc2n1` was 11.7 µM (active).

Take `CC(C)Oc1cccc(C(=O)NC(=S)Nc2cccnc2)c1`: the Potency was 13.1 µM (active). The value for `COc1cccc(OCc2cc(C(=O)N3CCN(c4ccccc4OC)CC3)no2)c1` was 16.5 µM (active); that for `CCSc1nnc(NC(=O)c2ccccc2)s1` was 1.31 µM (active); that for `COc1ccc(C(=O)NCCc2c[nH]c3ccccc23)cc1` was 3.29 µM (active). With `COc1ccc(-c2noc(CSc3ccccc3)n2)cc1OC` the figure was 11.7 µM (active); with `COc1cccc2oc3cc(C#Cc4ccccn4)ccc3c(=O)c12`, 2.93 µM (active). With `COc1ccc(N/C=C\C(=O)c2ccc3c(c2)OCO3)cc1OC` the figure was 14.7 µM (active); with `Cc1cccc(NC(=O)c2ccc(OC3CSC3)cc2)c1`, 2.93 µM (active); with `N#Cc1ccc(-c2cccnc2)nc1SCC(=O)c1ccccc1`, 5.85 µM (active). Take `CN1N=C(C(=O)Nc2ccc3c(c2)CCC3)CCC1=O`: the Potency is 9.27 µM (active). The value for `COc1cc(N2Cc3ccccc3C2)ccc1C=O` was 5.21 µM (active). In the case of `Cc1c(C)n(CCc2ccccc2)c2ncnc(NCCO)c12`, the Potency was 4.14 µM (active). For the compound `Clc1ccc(OCCSc2ncccn2)c(Br)c1`, the Potency was 1.31 µM (active). The value for `O=S(=O)(Cc1cc(-c2ccccc2)no1)c1ccccc1` was 14.7 µM (active). The value for `O=C(NC12CC3CC(CC(C3)C1)C2)c1ccc(-c2cccc(Cl)c2)o1` was 1.47 µM (active). Turning to `O=c1[nH]c(/C=C/c2ccc(Br)cc2)nc2ccccc12`, the Potency is 0.369 µM (active).

As to `O=C(Cc1noc2ccccc12)Nc1ccccn1`, the Potency was 14.7 µM (active). The value for `O=C(CSc1ccccc1)Nc1ccc2c(c1)OCO2` was 13.1 µM (active); that for `Cc1ccc(Nc2nc(-c3ccncc3)cs2)cc1` was 0.656 µM (active).

As for `O=C(CSc1nnc(-c2ccccc2Cl)o1)N1CCOCC1`, the Potency is 3.69 µM (active). With `Cc1cc(C)c(C#N)c(SCC(=O)Nc2nonc2N)n1` the figure was 14.7 µM (active); with `C#CCn1c(COc2ccccc2C)nc2ccccc21`, 5.85 µM (active). With `COc1ccc(-c2cc(C(=O)NC3CCCC3)no2)cc1` the figure was 1.17 µM (active).
